A selection: hits, their analogues and other compounds. The true share with any hit is near 6.2%.
HCMV inh – blocks human cytomegalovirus replication. activity change, negative = inhibition, % at 57.5 µM. 4.5% of 410,000 active. AID 1259415. HFF cells, HCMV-luciferase reporter, 72 h; stronger effect = lower value; in the data active = activity change below about -60%; inconclusive = no clear call, values can overlap the other calls; inactive = above about -39%
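Two compound doses tested in HFFs infected with HCMV-luciferase, MOI 1 PFU/cell, 72 h at 37C. Lysate luminescence read with OneGlo; data normalized against buffer-only and 10uM Salinomycin inhibitor controls.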
FMDV inh – foot and mouth disease virus antiviral activity; 1.2% of 410,000 active; FMDV antiviral cell-based qHTS; Potency, µM (highest dose often 57.9 µM), usual class: inhibitors; calls by dose curve; tested in HEK293T cells; note: read-out not given here; nearly all actives have a fitted effect of over 45% in size
Lassa entry inh – Lassa virus entry inhibition; Lassa virus pseudotype entry inhibition, cell reporter; Potency, µM (titrated, usually from 37.9 µM), actives largely listed as inhibitors; 1.2% of 300,000 active; calls by dose curve; tested in HEK293 cells; note: nearly all actives have a fitted effect of over 50% in size
MARV entry inh – Marburg virus entry inhibition; Marburg virus pseudotyped entry inhibition, cell reporter; Potency, µM (doses to about 37.8 µM), hits mostly inhibitors; 1.8% of 300,000 active; AID 540276; calls by dose curve; tested in HEK293 cells
Numbers stand for hits; 0 = inactive; ? = inconclusive; - = no result given; ! = not active in a repeat.

SMILES | HCMV inh | FMDV inh | Lassa entry inh | MARV entry inh
O=C(Nc1ccc(Oc2ccccc2)cc1)c1ccc(F)c(S(=O)(=O)N2CCN(c3ccccc3F)CC2)c1 | -79 | ? | ? | -
Cc1ccc(CNC(=O)C(CC(C)C)NS(=O)(=O)c2ccc3c(c2)oc(=O)n3C)cc1 (stereo not given) | 0 | 0 | 0 | 0
CCO[C@H]1OC(C(=O)NCc2nc3ccccc3[nH]2)=C[C@@H](C)[C@@H]1CCCO | -62.2 | 0 | - | -
CN(c1ccc(C(=O)Nc2ccc(Cl)cn2)cc1)S(=O)(=O)c1ccccc1 | -66.1 | ? | - | -
CCn1c(=O)cc(OCC(=O)N2CCN(c3ccc(C(C)=O)cc3)CC2)c2ccccc21 | 0 | 0 | 0 | 0
Clc1ccc(CN2CCN(c3ncnc4scc(-c5cccs5)c34)CC2)cc1 | -98 | ? | ? | ?
CN(C)S(=O)(=O)c1ccc(/C(O)=C2/C(=O)C(=O)N(Cc3cccnc3)C2c2ccncc2)cc1 (stereo not given) | 0 | 0 | 0 | 0
Nc1nc(N)c2ncn(C3C=CC(CO)C3)c2n1 (stereo not given) | 0 | 0 | - | -
O=C(c1ccc(CS(=O)c2ccccc2Cl)o1)N1CCN(C2CCCCC2)CC1 (stereo not given) | -101 | 0 | - | -
Cc1ccn2cc(-c3ccc4c(c3)NC(=O)CO4)nc2c1 | -83.9 | 0 | - | -
Cc1ccc(F)cc1C(=O)Nc1ccn2ccnc2n1 | 0 | - | - | -
CCN1C(=NCCCOC(C)C)N[C@H](c2ccccc2)[C@H](C(=O)OC)[C@H]1C | - | - | ? | 0
N#Cc1ccc(NC(=S)NC(=O)CCc2ccc(S(=O)(=O)N3CCOCC3)cc2)cc1 | 0 | ? | - | -
O=c1oc2ccccc2c(N2CCCCC2)c1[N+](=O)[O-] | 0 | ? | 0 | 0
CCOC(=O)C1CCN(C(=O)CC(C)S(=O)(=O)c2ccc3c(c2)NC(=O)CO3)CC1 (stereo not given) | 0 | 0 | 0 | 0
CCn1c(/C=C/N(C)c2ccccc2)[n+](CC)c2ccc(Cl)cc21 | -94.2 | - | 8.2µM | ?
Cc1ccc(CSCC(=O)N2CCN(c3ccc(F)cc3)CC2)cc1 | -66.5! | 0 | ? | 0
C/C(CC(=O)N1CCN(C=O)CC1)=N\NC(=O)c1cc2ccccc2cc1O | -63.5 | 0 | 0 | ?
CN(C)S(=O)(=O)c1cccc(NC(=O)c2cccc(S(=O)(=O)N3CCCCCC3)c2)c1 | -61 | ? | ? | ?
COc1ccc(-c2c(C)nn3c(C(F)(F)F)cc(-c4ccccc4)nc23)cc1OC | 0 | 0 | 0 | 0
Cc1cccc(C)c1Nc1nn2c(=O)c3cc4c(cc3nc2s1)OCO4 | 0 | 0 | 0 | 0
CCc1cc2c(=O)[nH]c(-c3ccccn3)nc2s1 | -100.5 | ? | 5.62µM | 6.31µM
COc1ccc(-c2noc(CCC(=O)NC3CCCC3)n2)cc1 | ? | 0 | 0 | 0
N#Cc1c(CSCC(=O)O)cc(=O)n2c1[nH]c1ccccc12 | 0 | 0 | - | -
COc1ccccc1CNC(=S)Nc1ccc(F)cc1 | 0 | 0 | 0 | 0
SMILES | HCMV inh | FMDV inh | Lassa entry inh | MARV entry inh
CCOC(=O)N1CCN(Cc2cc(Cl)c3cccnc3c2O)CC1 | -92.1 | 0 | ? | ?
CCNC(=O)C1(C)CCN1CCS(=O)(=O)c1ccc(C)cc1 (stereo not given) | -102 | 0 | - | -
C=CCNC(=O)[C@@]1(Sc2ccc(OC)cc2)CC(=O)N[C@@H]1c1ccc(OC)cc1 | 0 | - | - | -
Cc1cc(C(F)(F)F)nc(SCC(=O)NC2CC3CCC2C3)n1 (stereo not given) | -68 | 0 | 0 | 0
CCOC(=O)N1CCN(C(=O)c2ccc3c(=O)n(Cc4ccc(Cl)cc4)c(=S)[nH]c3c2)CC1 | 0 | ? | 0 | ?
Cc1cc(=O)oc(C)c1C(=O)Nc1ccc2ncccc2c1 | 0 | 0 | 0 | 0
O=C(Nc1ccc(F)cc1)NC1CCN(Cc2c(F)cccc2Cl)CC1 | 0 | 0 | ? | 0
O=C(COC(=O)/C=C/c1cccs1)NC1CC1 | -60.4 | 0 | ? | ?
Cc1ccc(CN2C3CCCC2CC(NC(=S)NCc2ccccc2)C3)cc1 (stereo not given) | -67 | 0 | ? | ?
CCN(CC)CCCNc1oc(-c2cccc(Cl)c2)nc1C#N | 0 | 0 | 0 | 16µM
Cc1ccc(OCCC(=O)NCCc2ccc(S(N)(=O)=O)cc2)cc1 | 0 | 0 | 0 | 0
Cc1cn2c(=O)cc(COc3cccc(NC(=O)c4ccccc4Cl)c3)nc2s1 | 0 | 0 | 0 | 0
CCC(=O)NC(Nc1sc2c(c1C(=O)OC)CCN(C)C2)(C(F)(F)F)C(F)(F)F | -101.2 | 0 | 0 | 0
Cc1ccc(-c2cc(C(=O)NC3CCCC3)no2)cc1 | 0 | 0 | 0 | 10µM
CN(CCc1ccccc1)C(=O)c1ccc(NC(=O)Cc2ccc(NC(=O)C3CCCN(C(=O)C4CCC4)C3)cc2)cc1 (stereo not given) | -70 | ? | - | 0
COc1ccc(Sc2nnc(-c3ccccc3)cc2C#N)cc1 | 0 | 0 | 0 | 0
O=C(Nc1ccc(-c2csc(Nc3cccc(C(F)(F)F)c3)n2)cc1)c1ccccc1 | -83 | ? | - | -
CC(C)C[C@@H]1Cc2[nH][nH]c(=O)c2[C@H](C(C)C)O1 | ? | 0 | - | -
CCn1c(=O)cc(OCC(=O)N2CCN(c3ccc(OC)cc3)CC2)c2ccccc21 | -95 | 0 | ? | 0
CCOc1ccc(CCNC(=O)c2ccc(-n3c(C)cc4c3CCCC4)cc2)cc1OCC | -85 | 0 | ? | -
